Screens: PubChem, several laboratories
Compounds with a hit are over-represented: about 27% of the library has one in this group of screens.
sEH act: activators of human soluble epoxide hydrolase; activation, % at 2 µM; purified human sEH enzymatic activity, activator screen; AID 717; P34913; actives 0.04% (n = 91,000); in the data active = activation above about 37%
Target sequence (P34913 whole entry, looked up): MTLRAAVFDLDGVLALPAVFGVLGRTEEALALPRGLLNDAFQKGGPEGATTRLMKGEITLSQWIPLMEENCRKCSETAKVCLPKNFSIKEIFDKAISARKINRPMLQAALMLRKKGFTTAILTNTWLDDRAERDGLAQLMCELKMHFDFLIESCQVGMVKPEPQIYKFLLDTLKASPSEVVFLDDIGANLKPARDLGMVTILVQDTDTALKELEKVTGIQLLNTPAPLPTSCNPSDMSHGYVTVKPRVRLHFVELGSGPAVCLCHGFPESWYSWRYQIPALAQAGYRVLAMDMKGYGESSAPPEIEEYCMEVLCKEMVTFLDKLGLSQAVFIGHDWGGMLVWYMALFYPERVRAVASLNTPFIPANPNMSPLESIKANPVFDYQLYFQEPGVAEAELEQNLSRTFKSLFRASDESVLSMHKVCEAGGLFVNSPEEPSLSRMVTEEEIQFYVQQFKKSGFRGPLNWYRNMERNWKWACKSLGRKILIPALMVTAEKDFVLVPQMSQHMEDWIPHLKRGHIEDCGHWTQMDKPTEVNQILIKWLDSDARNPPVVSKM
CYP2C19 activ: cytochrome P450 2C19 (human) activation. P33261. recombinant CYP2C19, luciferin-H EGE luminescence; stronger effect = higher value; 0 = fully inhibited enzyme, 1 = untreated enzyme. activation factor at 5 µM. 96,000 tested, under 10 active. AID 1025;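 active = activation factor of at least 2 at 5 µM in the primary screen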
sEH inh: blocks human soluble epoxide hydrolase activity; inhibition, % at 2 µM; P34913; actives 0.34% (n = 91,000); recombinant human sEH enzymatic activity assay; in the data active = inhibition above about 80%
CYP2C9 activ: increases human cytochrome P450 2C9 activity | P11712 | recombinant CYP2C9, luciferin-H conversion, luminescence; stronger effect = higher value; factor 1 = untreated enzyme, 0 = blocked | activation factor at 5 µM | actives 1.4% (n = 96,000) | AID 1024;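 active = activation factor of 2 or more for CYP2C9 at a 5 µM dose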
CYP2C9 inh: inhibitors of human CYP2C9; P11712; CYP2C9 Supersomes, luciferin-H conversion, luminescence; inhibition, % at 5 µM; actives 20% (n = 96,000); AID 777;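 active = blocking of liver enzyme CYP2C9 beyond about 50% at 5 µM, limit read from the data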
CYP2C19 inh: human CYP2C19 inhibition; P33261; CYP2C19 Supersomes, luciferin-H EGE luminescence, 30 min; inhibition, % at 5 µM; actives 21% (n = 96,000); AID 778;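 active = CYP2C19 inhibition above a set limit at 5 µM in the primary screen, cut at about 50% in these data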
A number is an active result; n = inactive; x = no result shown.

SMILES	sEH act	CYP2C19 activ	sEH inh	CYP2C9 activ	CYP2C9 inh	CYP2C19 inh
CCOC(=O)c1sc2nc(CC(=O)OC)nc(N3CCN(c4ccccn4)CC3)c2c1C	n	n	n	n	85	68
O=C(COc1ccccc1)Nc1cccc(-c2nnc(-c3ccccc3)o2)c1	x	n	x	n	53	n
O=C(NCc1ccc(N2CCCC2=O)cc1)NC1CCCCC1	n	n	80	n	n	n
COc1ccccc1NC(=O)COc1ccc(CO)cc1Cl	n	n	n	n	92	97
Cc1ccc2[nH]c(=O)c(C(c3nnnn3C3CCCC3)N3CCCc4ccccc43)cc2c1 (stereo not drawn)	n	x	n	x	x	x
CC1(C)Cc2c(C#N)c(N3CCN(C(=O)c4ccccc4)CC3)nc(Cc3ccccc3)c2CO1	n	n	n	n	98.5	n
CC1=C(C)CC2C(=O)N(Cc3ccccc3)C(=O)C2C1 (stereo not drawn)	n	n	n	n	n	n
CC(C)CC(C(=O)NCc1ccccn1)N1C(=O)c2ccccc2C1=O (stereo not drawn)	n	n	n	n	n	71
CCC(CC)NC(=O)CSc1nnc(-c2ccc(OC)cc2)n1C(C)C	n	n	n	n	n	n
O=C(NCc1ccc(Cl)cc1)C1CCCN(S(=O)(=O)c2cnc[nH]2)C1 (stereo not drawn)	n	n	n	n	96.4	99.4
Cc1ccc(C2CC(c3ccco3)n3ncnc3N2)cc1 (stereo not drawn)	n	n	n	n	n	91
CN(C)/C=N/c1cnc(C(=O)c2ccc(Cl)cc2)n1C	n	n	n	n	n	59.7
CCN(CC)S(=O)(=O)c1ccc2[nH]c(=O)[nH]c2c1	x	n	x	n	n	n
COc1ccc(C)cc1NC(=S)NNC(=O)c1ccccc1Cl	n	n	n	n	n	61
O=c1[nH]c2cc3c(cc2cc1C(c1nnnn1C1CCCCC1)N1CCSCC1)OCCO3 (stereo not drawn)	n	x	n	x	x	x
Cc1nn(Cc2ccccc2Cl)c2sc(C(=O)NCc3ccc4c(c3)OCO4)cc12	n	n	n	n	99	92
CCn1c(SCc2cccc(C)c2)nnc1-c1ccc(C)cc1	n	n	n	n	n	86
COc1ccc(CCNC(=O)C2CCN(S(=O)(=O)N3CCOCC3)CC2)cc1OC	n	n	n	n	n	n
Cc1ccc(Oc2nccc(-c3ccc(Cl)cc3)n2)cc1	n	n	n	n	n	53
CCOc1ccc(/C=N/NC(=O)Cc2csc(Nc3cccc(C(F)(F)F)c3)n2)cc1	n	n	n	n	n	n
O=S(=O)(N/N=C/c1ccc(Cl)cc1)c1ccc(Cc2ncc(C(F)(F)F)cc2Cl)s1	n	n	n	n	91.9	n
COc1cccc(CNC(=O)C2CCN(S(=O)(=O)c3cnc[nH]3)CC2)c1	x	n	x	n	76.4	n
CC1SC(c2ccc(Cl)cc2Cl)NC1=O (stereo not drawn)	n	x	n	x	x	x
Cc1ccc(NC(=O)CSc2nnc(CSc3nc(C)cc(C)n3)n2Cc2ccco2)c(C)c1	n	n	n	n	n	n
CCN(CC)C(=O)N1c2ccccc2C=Cc2ccccc21	n	n	n	n	n	63
SMILES	sEH act	CYP2C19 activ	sEH inh	CYP2C9 activ	CYP2C9 inh	CYP2C19 inh
Cc1cccc(C(=O)N2CCCCCC2)c1	n	n	n	n	n	52
Cc1cccc(OCC(=O)OCC(=O)c2c(N)n(C)c(=O)n(C)c2=O)c1C	n	n	n	n	n	n
Cc1cc(C)n(S(=O)(=O)c2cc(Cl)ccc2Cl)n1	n	n	n	n	n	58.8
CCc1cc(-c2n[nH]c(=S)n2Cc2ccccc2)cs1	n	n	n	n	n	51
O=C(c1ccccc1)N(Cc1ccccc1)c1ccccn1	n	n	n	n	n	57
CS(=O)(=O)c1ccc2nc(N)sc2c1	n	n	n	n	n	n
COC(=O)C1=C(C(=O)OC)C2(OC1c1cccc(F)c1)C(=O)c1ccccc1C2=O (stereo not drawn)	n	n	n	n	n	n
Cc1ccc(NC(=S)NCCc2c[nH]c3ccccc23)cc1	n	n	n	n	n	86.2
OC1(c2cccnc2)CCN(Cc2nnnn2C2CCCCC2)CC1	n	n	n	n	n	n
CC(SCc1cn2cc(Cl)ccc2n1)C(=O)O (stereo not drawn)	n	n	n	n	n	n
O=C(Nc1ccc(OC(F)(F)F)cc1)c1n[nH]c(Cn2cncn2)n1	n	n	n	n	n	n
Cc1nc(OCc2ccccc2)c2sc3nc4c(cc3c2n1)COC(C)(C)C4	n	n	n	n	n	n
O=C(CCCOc1ccccc1)Nc1cccnc1	n	x	n	x	x	x
COc1cc(NC(=O)N[C@H](C(=O)O)C(C)C)cc(OC)c1	n	n	n	n	n	n
O=C(CSc1nnc(-c2ccncc2)n1-c1ccc(F)cc1)NC(=O)NCc1ccco1	n	x	n	x	x	x
O=C(c1ccc(-c2nnc(Nc3ccccc3)c3ccccc23)cc1)N1C[C@H]2C[C@H](C1)c1cccc(=O)n1C2	n	n	n	n	n	n
Cc1ccc(S(=O)(=O)N2CCc3ccccc3C2CN2C(=O)c3ccccc3C2=O)cc1 (stereo not drawn)	n	n	n	n	n	71.3
CC1(C)CC(=O)c2cc(OCC(=O)NCc3cccnc3)ccc2O1	n	n	n	n	n	n
COc1ccc(Cl)cc1NC(=O)c1cnc2sccn2c1=O	x	n	x	2.1	n	n
CC1CCc2c(sc3nc(C4CC4)nc(N4CCN(C(=O)c5ccco5)CC4)c23)C1 (stereo not drawn)	n	x	n	x	x	x
COc1ccc(N(C(=O)C2CCCCC2)C2C=CS(=O)(=O)C2)c(OC)c1 (stereo not drawn)	n	n	n	n	n	n
O=C(COc1ccccc1)Nc1nnc(-c2ccccc2)o1	n	n	n	n	n	n
O=C(N1CCOCC1)N1CCCN(C(=O)N2CCOCC2)CC1	n	n	n	n	n	n
Cc1cc(=O)c2cc(Br)ccc2[nH]1	n	n	n	n	52	n
CCOC(=O)CC1C(=O)NCCN1Cc1cccc(C(F)(F)F)c1 (stereo not drawn)	n	n	n	n	n	55
SMILES	sEH act	CYP2C19 activ	sEH inh	CYP2C9 activ	CYP2C9 inh	CYP2C19 inh
COCCCn1c(SCC(=O)Nc2ccc(C(C)=O)cc2)nc2ccccc2c1=O	n	n	n	n	71	99
NC(=O)C1CCN(CCC(=O)Nc2ccc(Br)cc2)CC1	n	x	n	x	x	x
CCC1CCCCN1C(=O)CSc1nnc(-c2ccc(Cl)s2)o1 (stereo not drawn)	n	n	n	n	n	95
COc1ccc(N(C(=O)COc2ccccc2OC)S(=O)(=O)c2ccc(C)cc2)cc1	n	n	n	n	52	n
Cc1nc2ncnn2c(C)c1CCC(=O)Nc1ccc(S(=O)(=O)N2CCCCCC2)cc1	n	n	n	n	68.8	n
CC(/C=N/N1CCN(c2ccccc2)CC1)=C\c1ccccc1	n	n	n	n	n	n
O=c1[nH]c2cc3c(cc2cc1C(c1nnnn1CC1CCCO1)N1CCCCCC1)OCCO3 (stereo not drawn)	n	n	n	n	79	n
O=C(NCc1ccc(F)cc1)C1CCC(=O)N1CCc1ccccc1 (stereo not drawn)	n	n	n	n	n	n
CC1C(C(=O)Nc2ccccc2)CCCC1(C)C(=O)O (stereo not drawn)	n	n	n	n	n	n
Cc1cnc(NC(=O)c2ccc(-c3nc4ccccc4s3)o2)s1	n	n	n	n	56	75
